Active and inactive are the calls of the source. Unless noted, how the calls were made is not given here.

Experimental findings from PubChem BioAssay are described below.

Experiment [1] in a line: resazurin metabolic signal in HepG2 cells – cell-based, resazurin fluorescence, 24 h, PK04 Diversity Set, profiling panel (AID 1172). Further: test concentration not given here. As to conditions: HepG2 viability, higher = more signal. Background: The colour change of resazurin is a common sign of viable cells or microbes.
The nature of experiment [2]: budding yeast growth changes without added modifier – OD600, strain BY4716, 24 h, basal condition, primary screen (AID 1173). As to conditions: S. cerevisiae BY4716 growth, OD600, 24 h; higher = more signal, called active from +8 up or from −8 down.
A short description of experiment [3]: viability profiling in MM1S myeloma cells – cell-based, resazurin fluorescence, basal, 24 h, PK04 Diversity Set, profiling panel (AID 1174).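 Further: MM1S multiple myeloma cell line; test concentration not given here.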 The conditions noted are these: higher = more signal, called active from +8 up or from −8 down.
Experiment [4] concerns the target Dihydroorotate dehydrogenase (quinone), mitochondrial (Plasmodium falciparum (isolate 3D7)) (UniProt Q08210). In words: inhibition of P. falciparum DHODH – biochemical, C-terminal His tag, absorbance 600 nm, primary screen (AID 1175).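 Further: recombinant parasite enzyme with a five histidine tag at its C terminus; test concentration not given here.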 The conditions noted are these: PfDHODH enzyme, DCIP absorbance 600 nm; higher = more signal, called active from +8 up or from −8 down.

Experiment [5] is described as follows: inhibition of PAO1 biofilm formation – strain PAO1, LB-PBS medium, absorbance 600 nm, primary screen (AID 1176). Further: test concentration not given here. The conditions noted are these: P. aeruginosa PAO1 growth/biofilm, A600, 12 h; higher = more signal.
Experiment [6] can be described thus: growth modulation of vineyard yeast isolate – strain RM11-1a, OD600, basal, 24 h, primary screen (AID 1177).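 Further: cultures grown under basal conditions with no added stressor; test concentration not given here.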 As to conditions: S. cerevisiae RM11-1a growth, OD600, 24 h; higher = more signal, called active from +8 up or from −8 down.
A short description of experiment [7]: growth of efflux-deficient E. coli DRC39 – strain DRC39, OD650, 24 h, E. coli filamentation inducers, primary screen (AID 1178).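 Further: growth measured as culture turbidity by optical density at 650 nm; test concentration not given here.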 The conditions noted are these: E. coli DRC39 acrAB, higher = more signal, called active from +8 up or from −8 down.
Experiment [8] in a line: growth of efflux-deficient E. coli DRC39 – strain DRC39, OD650, 48 h, E. coli filamentation inducers, primary screen (AID 1179).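 Further: screen aims at cell division blockers that make cells filament.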 The conditions noted are these: E. coli DRC39 delta-acrAB growth, higher = more signal, called active from +8 up or from −8 down.
Experiment [9] can be described thus: viability profiling in RPMI8226 myeloma cells – cell-based, resazurin fluorescence, basal, 24 h, PK04 Diversity Set, profiling panel (AID 1180).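 Further: RPMI8826 multiple myeloma cell line at 5000 cells per well; test concentration not given here.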 As to conditions: higher = more signal.
In experiment [10] the target is E3 ubiquitin-protein ligase XIAP (Homo sapiens) (UniProt P98170). In words: small molecules binding XIAP protein – biophysical, small-molecule microarray, fluorescence 635 nm, primary screen (AID 1181).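 Further: score merges 667 nm emission and signal to noise over triplicate slides.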 As to conditions: higher = more signal.
Chain of E3 ubiquitin-protein ligase XIAP (Homo sapiens) (P98170 whole entry, looked up): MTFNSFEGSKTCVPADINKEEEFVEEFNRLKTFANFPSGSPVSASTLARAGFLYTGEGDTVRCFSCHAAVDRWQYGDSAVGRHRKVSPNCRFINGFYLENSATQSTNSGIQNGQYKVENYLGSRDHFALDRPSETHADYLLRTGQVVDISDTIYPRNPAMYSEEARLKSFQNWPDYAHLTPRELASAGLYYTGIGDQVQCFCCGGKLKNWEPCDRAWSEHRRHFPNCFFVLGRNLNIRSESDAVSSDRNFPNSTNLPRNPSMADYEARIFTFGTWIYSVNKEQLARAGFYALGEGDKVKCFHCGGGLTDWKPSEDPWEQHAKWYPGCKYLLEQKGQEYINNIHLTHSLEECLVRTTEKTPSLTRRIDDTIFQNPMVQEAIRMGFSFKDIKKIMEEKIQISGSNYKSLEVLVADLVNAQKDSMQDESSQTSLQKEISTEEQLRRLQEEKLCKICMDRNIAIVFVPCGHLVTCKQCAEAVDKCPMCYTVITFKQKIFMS

Chain of Dihydroorotate dehydrogenase (quinone), mitochondrial (Plasmodium falciparum (isolate 3D7)) (Q08210 whole entry, looked up): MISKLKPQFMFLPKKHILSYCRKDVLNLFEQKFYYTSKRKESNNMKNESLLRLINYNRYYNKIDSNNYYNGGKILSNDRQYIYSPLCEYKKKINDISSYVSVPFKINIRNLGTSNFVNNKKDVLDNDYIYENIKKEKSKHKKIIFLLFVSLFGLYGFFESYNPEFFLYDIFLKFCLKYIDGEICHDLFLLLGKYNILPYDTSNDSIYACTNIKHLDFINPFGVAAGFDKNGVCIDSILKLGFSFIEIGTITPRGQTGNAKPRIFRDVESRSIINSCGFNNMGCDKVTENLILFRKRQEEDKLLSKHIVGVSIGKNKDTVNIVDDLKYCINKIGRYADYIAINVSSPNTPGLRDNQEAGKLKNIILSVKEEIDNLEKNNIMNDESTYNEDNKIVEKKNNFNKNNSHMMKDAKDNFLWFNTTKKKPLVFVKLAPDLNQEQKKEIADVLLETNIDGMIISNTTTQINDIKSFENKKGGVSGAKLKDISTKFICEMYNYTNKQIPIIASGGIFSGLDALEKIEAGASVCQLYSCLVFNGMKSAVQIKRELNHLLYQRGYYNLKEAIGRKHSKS

With `O=C1c2ccccc2[C@](Cc2ccccc2I)(C(=O)NC2CC2)[C@H](c2ccc(CO)cc2)N1C1CCCCC1`, the z-score was -0.13 in experiment [1]; 0.404 (inactive) in experiment [2]; 0.516 (inactive) in experiment [3]; 0.304 (inactive) in experiment [5]; 2.64 (inactive) in [6]; -0.0781 (inactive) in experiment [7]. The z-score in [8] was -0.585 (inactive); in [9], 0.549. Also, the composite z-score in [4] was 1.06 (inactive); in experiment [10], -0.0426.
For `O=C1NC(=O)C2C1C=CC(C(O)c1ccccc1)N2Nc1ccc(Cl)cc1Cl` (stereo not given), the z-score in experiment [1] is -2.45; in experiment [2], -17.3 (active); in [3], -1.62 (inactive); in experiment [5] it was 1.43 (inactive); in [6] it was -15.4 (active); in experiment [7], 0.047 (inactive). The values for the z-score in [8] and in experiment [9] were -0.224 (inactive) and -1.55, respectively. Moreover, the composite z-score is -0.782 (inactive) in [4] and 0.54 in [10].
Take `CC1(C)[C@@H]2CC(C(O)C3C=CC4C(=O)N(c5ccccc5)C(=O)C4N3Nc3ccccc3)=C[C@H]1C2` (stereo not given in full): the z-score in experiment [1] is 0.0594; in experiment [2], -3.01 (inactive); in experiment [3], -0.852 (inactive); in [5] it was 0.711 (inactive); in experiment [6], -0.0064 (inactive); in [7] it was -0.441 (inactive). Further, the results for the z-score in experiment [8] and in experiment [9] were -0.328 (inactive) and -1.08, respectively. For the same compound, the composite z-score is 0.232 (inactive) in experiment [4] and 0.169 in experiment [10].
Regarding `CN(C)CCCNC(=O)[C@@]1(c2ccc([N+](=O)[O-])cc2)CC(=O)N(C2CCCCC2)[C@@H]1c1ccc(CO)cc1`, the z-score is -0.252 in experiment [1]; -1.59 (inactive) in experiment [2]; -0.0665 (inactive) in experiment [3]; -0.177 (inactive) in experiment [5]; -0.0078 (inactive) in experiment [6]; 0.328 (inactive) in experiment [7]. Further, the z-score is -0.16 (inactive) in [8] and -0.155 in [9]. The composite z-score in experiment [4] is 0.456 (inactive); in experiment [10], -0.0073.
On to `O=C(NCC(F)(F)F)[C@@H]1c2ccccc2C(=O)N(C2CCCCC2)[C@H]1c1ccc(CO)cc1`, for which the z-score is -0.501 in experiment [1]; 0.804 (inactive) in [2]; -0.435 (inactive) in [3]; -0.255 (inactive) in experiment [5]; 1.11 (inactive) in experiment [6]; -0.0514 (inactive) in experiment [7]. The z-score in [8] is -0.335 (inactive); in [9] it was 0.538. For the same compound, the values for the composite z-score in [4] and in experiment [10] were 0.843 (inactive) and 0.056, respectively.
As to `COC(=O)[C@@]1(Cc2ccc(OC)cc2)[C@H]2c3cc(C(=O)N4CCCC4)n(Cc4ccc(OC)c(OC)c4)c3C[C@H]2CN1C(=O)c1ccccc1`, the z-score in [1] is 0.277; in experiment [2], 1.66 (inactive); in experiment [3] it was -0.994 (inactive); in experiment [5], 0.259 (inactive); in [6], 0.744 (inactive); in [7], -0.333 (inactive). In addition, the z-score in experiment [8] is -0.888 (inactive); in experiment [9], -0.636. Besides, the composite z-score in [4] was -0.245 (inactive); in experiment [10], -0.0541.
With `COC(=O)[C@@]1(Cc2ccccc2)[C@H]2c3cc(C(=O)N4CCCC4)n(Cc4cccc5ccccc45)c3C[C@H]2CN1C(=O)c1ccccc1`, the z-score in experiment [1] is -1.13; in experiment [2], 1.37 (inactive); in experiment [3], -1.65 (inactive); in experiment [5], -0.347 (inactive); in [6], 0.224 (inactive); in experiment [7], -0.131 (inactive). Also, the z-score in experiment [8] was -0.0176 (inactive); in experiment [9] it was -1.9. For the same compound, the composite z-score in experiment [4] is -0.323 (inactive); in experiment [10] it was -0.0082.
As for `C=CC[C@]1(C(=O)NCCCOC)N=C(c2ccc(OCCCO)cc2)O[C@H]1c1ccccc1N=[N+]=[N-]`, the z-score in [1] was 0.632; in [2], 0.215 (inactive); in experiment [3], -0.894 (inactive); in experiment [5] it was 1.79 (inactive); in experiment [6] it was 0.571 (inactive); in experiment [7], 0.961 (inactive). Further, the z-score in [8] is -0.615 (inactive); in experiment [9], -1.04. Moreover, the figures for the composite z-score in experiment [4] and in [10] were 1.1 (inactive) and 0.262, respectively.
With `O=C1O[C@H](c2ccccc2)[C@H](c2ccccc2)N2[C@H]1[C@@H](C(=O)O)[C@]1(C(=O)Nc3ccc(C#CC4=CCCCC4)cc31)[C@H]2c1ccccc1OCCO`, the z-score is -1.19 in experiment [1]; -1.17 (inactive) in experiment [2]; -5.12 (inactive) in experiment [3]; 2.36 (inactive) in experiment [5]; 1.73 (inactive) in experiment [6]; -0.0532 (inactive) in experiment [7]. The z-score in experiment [8] was 0.0958 (inactive); in [9] it was -6.63. Also, the composite z-score in experiment [4] was -6.35 (inactive); in [10] it was -0.102.
As for `O=C1NC(=O)C2C1C=CC(C(O)c1cccc3ccccc13)N2Nc1ccccn1` (stereo not given), the z-score in experiment [1] is -0.692; in experiment [2] it was 0.268 (inactive); in [3] it was -1.74 (inactive); in [5], 0.226 (inactive); in [6], 0.798 (inactive); in experiment [7], -0.334 (inactive). Besides, the z-score in [8] is 0.638 (inactive); in [9], -0.94. Further, the composite z-score in [4] was 0.305 (inactive); in experiment [10], 0.276.
As to `CN(C)CCCNC(=O)[C@@]1(C)c2ccccc2C(=O)N(Cc2cc(F)cc(C(F)(F)F)c2)[C@H]1c1ccc(CO)cc1`, the z-score in [1] is 0.101; in experiment [2] it was -0.84 (inactive); in experiment [3] it was 0.079 (inactive); in [5], 0.264 (inactive); in experiment [6], -1.11 (inactive); in experiment [7] it was 0.706 (inactive). Further, the figures for the z-score in experiment [8] and in experiment [9] were -0.175 (inactive) and -0.406, respectively. Besides, the results for the composite z-score in [4] and in [10] were -0.478 (inactive) and -0.0079, respectively.
Regarding `COC(=O)[C@@]1(Cc2ccccc2)[C@H]2c3cc(C(=O)N4CCCC4)n(Cc4nc5ccccc5[nH]4)c3C[C@H]2CN1C(=O)c1ccccc1`, the z-score is -0.415 in experiment [1]; 1.22 (inactive) in experiment [2]; -1.66 (inactive) in experiment [3]; 0.687 (inactive) in [5]; 0.759 (inactive) in experiment [6]; -0.538 (inactive) in experiment [7]. The z-score in experiment [8] was -1.1 (inactive); in experiment [9], -1.3. The composite z-score in [4] was 0.374 (inactive); in experiment [10], 0.119.
As to `C#CCN(Cc1ccccc1Br)C(/C=C/c1ccccc1)CO` (stereo not given), the z-score in [1] is -0.54; in experiment [2], -6.66 (inactive); in [3], 0.862 (inactive); in experiment [5], -0.365 (inactive); in experiment [6], -1.26 (inactive); in experiment [7], 1.1 (inactive). Further, the z-score is -0.494 (inactive) in experiment [8] and -0.166 in [9]. For the same compound, the values for the composite z-score in experiment [4] and in experiment [10] were 0.34 (inactive) and 0.147, respectively.
